# Compound activity deposited in PubChem BioAssay by National Center for Advancing Translational Sciences (NCATS).
# SMN2 splice enh: enhancers of SMN2 splice variant expression | AID 1458 | HEK293 SMN2-luciferase splicing reporter, luminescence, 30-36 h | actives 2.8% (n = 210,000) | Potency, µM (top dose mostly 46.1 µM), for the others: at the top dose activity change, positive = activation, most hits filed as activators; further: % of control where 0% means no effect; nearly all actives have a fitted effect of over 55% in size
#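 HEK293 cells carry an SMN2 […]–luciferase reporter in which exon 7 inclusion puts luciferase in frame. Cells were plated 10-12 h before compound addition, then incubated 30-36 h at 37C. ONE-Glo luminescence was read; sodium butyrate at 4.5 mM final served as control.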
# FLuc counter: inhibits or activates purified firefly luciferase, miR-21 counter-screen | purified FLuc, Km substrates, luminescence inhibition | Potency, µM (doses to about 57.5 µM), without a hit: top-dose activity change, negative = inhibition, hits mostly inhibitors | actives 6.9% (n = 360,000) | AID 588342;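 further: plate controls were vehicle for no effect and reference inhibitor for full effect; nearly all actives have a fitted effect of over 55% in size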
# Target sequence (P08659 whole entry, looked up): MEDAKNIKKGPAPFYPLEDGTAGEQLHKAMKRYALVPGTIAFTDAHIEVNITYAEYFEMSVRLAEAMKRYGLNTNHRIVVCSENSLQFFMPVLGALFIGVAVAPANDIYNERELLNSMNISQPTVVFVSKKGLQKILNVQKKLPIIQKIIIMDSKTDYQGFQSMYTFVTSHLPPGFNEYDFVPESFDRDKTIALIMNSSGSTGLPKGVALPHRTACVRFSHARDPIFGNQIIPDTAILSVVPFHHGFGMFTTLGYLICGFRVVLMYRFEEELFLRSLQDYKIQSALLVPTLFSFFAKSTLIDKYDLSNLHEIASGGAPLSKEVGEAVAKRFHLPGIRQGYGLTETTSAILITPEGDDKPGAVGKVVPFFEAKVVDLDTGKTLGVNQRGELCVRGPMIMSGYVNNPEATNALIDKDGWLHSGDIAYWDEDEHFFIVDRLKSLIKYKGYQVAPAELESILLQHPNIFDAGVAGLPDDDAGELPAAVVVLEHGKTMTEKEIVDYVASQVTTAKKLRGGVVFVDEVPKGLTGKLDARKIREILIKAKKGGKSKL
#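 Biochemical qHTS of compounds, final roughly 60 µM downward over six points, against 10 nM purified firefly luciferase using Km concentrations of substrates (10 uM D-luciferin, 10 uM ATP) in Tris acetate pH 7.5 buffer; luminescence output.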
# NPC1 promoter act: activates the NPC1 promoter; Potency, µM (titrated, usually from 9.22 µM), for inactives: top-dose activation, most hits filed as activators; actives 2.4% (n = 320,000); Huh7 NPC1 promoter luciferase reporter, 24 h; AID 485313; further: % of control where 0% means no effect; nearly all actives have a fitted effect of over 60% in size
#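 Huh7 cells stably carrying NPC1 promoter–luciferase, plated in Opti-MEM with 10% FBS for 2 h, were exposed to compound in DMSO for 24 h at 37 °C; luciferase reagent was added for 10 min and luminescence read.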
# Rab9 prom act: Rab9 promoter activation; Potency, µM (highest dose often 9.22 µM), without a hit: at the highest dose activation, negative = inhibition, most hits filed as activators; AID 485297; actives 2.8% (n = 320,000); Huh7 Rab9 promoter-luciferase reporter, luminescence, 24 h; further: % of control where 0% means no effect; nearly all actives have a fitted effect of over 60% in size
#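 Luminescence read-out: Huh7 cells stably expressing Rab9-luciferase, treated 24 h with compound at 37 °C, then lysed with luciferase reagent for 10 min at ambient before reading.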
# KinaseGlo FLuc: Kinase-Glo luciferase inhibition (counter-screen) | Q27757 | Kinase-Glo luciferase, ATP luminescence, 8 min | Potency, µM (titrated, usually from 38.3 µM), for inactives: at the highest dose activity change, negative = inhibition, usual class: inhibitors | actives 0.28% (n = 200,000) | AID 1379; further: on the % scale 0 is the no-effect control and ±100 the full control effect; nearly all actives have a fitted effect of over 60% in size
#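 Recombinant Kinase-Glo luciferase, 10 uM ATP (linear range), luciferin; imidazole pH 7.2 / KCl / MgCl2 / Tween / BSA buffer; 8 min RT; luminescence.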
# ELG1 genotoxic: genotoxicity induction in ELG1-luciferase HEK293T cells; Potency, µM (titrated, usually from 46 µM), inactives show at the top dose activity change, positive = activation, usual class: activators; HEK293T ELG1-luciferase reporter, luminescence, 16 h; actives 1.3% (n = 330,000); further: % of control where 0% means no effect; nearly all actives have a fitted effect of over 60% in size
#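 Screening used a luciferase reporter fused to human ELG1 in HEK293T cells. Luminescence was read on a CCD plate imager after 16 hr exposure and 30 min ONE-Glo incubation.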
# Active calls of the source: *; ? = inconclusive; . = not tested or not shown; [ ] = remark or other dose. Shown are actives, neighbours in structure and some others; about 7.5% of the full set was active somewhere. The call rests on the fitted dose curve; in most records, active means well fitted curve in the direction sought with a large enough effect; inconclusive means small, poorly fitted or top-dose-only effect, or another doubt; inactive means no such curve, though single readings can be large; an effect the other way counts as inactive or inconclusive. Potency means the concentration at half of the fitted maximal effect.
SMILES,SMN2 splice enh,FLuc counter,NPC1 promoter act,Rab9 prom act,KinaseGlo FLuc,ELG1 genotoxic
CC(C)(C)OC(=O)C[C@H]1C/C=C\C[C@H](CC(=O)NCCO)C(=O)NC[C@@H](c2ccccc2)OC1=O,.,.,.,.,.,3%
O=C(Nc1ccc(-c2ccc(N3CCCCC3)nn2)cc1)c1ccco1,.,4.8µM*,?,2.8µM*,.,?
Cc1ccc(NC(=O)CO/N=C(\N)c2ccccc2)cc1C,.,.,.,.,.,5%
COc1cccc(OC)c1C(=O)Nc1nc(-c2ccccc2)cs1,.,1%,-8%,-5%,.,-2%
CCOC(=O)c1ccc(NC(=O)CN2C(=O)CSCC2=O)cc1,-5%,15µM*,1%,6%,-1%,6%
Cn1c(O)c(N=N/C(=N/c2ccccn2)c2ccccn2)c2cc(Br)ccc21,.,.,.,.,-6%,.
COc1ccc(OCC(=O)Nc2ccc(S(=O)(=O)Nc3nc(C)cc(C)n3)cc2)cc1,3%,-19%,-2%,4%,-3%,-1%
O=C(Nc1ccc2nc3n(c(=O)c2c1)CCCC3)c1cccc(F)c1,.,?,23%,?,.,2%
Cc1ccc(NC2c3ncccc3C(=O)N2c2ccccc2C)cc1C (configuration not stated),-3%,24µM*,5%,-4%,-1%,1%
Cc1nccc(-c2cc(-c3ccc(Cl)cc3Cl)no2)n1,.,2.4µM*,1.4µM*,1.1µM*,.,?
CSc1ccc(CN(C)CC(=O)NC(=O)NCCC2=CCCCC2)cc1,.,1%,0%,-4%,.,0%
CC(C)(C)c1ccc(-c2cnco2)cc1,.,17µM*,2%,1%,.,3%
CC(=O)c1c(C)nc(Nc2nc3ccccc3s2)nc1C,.,0.76µM*,?,?,.,?
O=C(O)/C=C/c1cn(-c2ccccc2)nc1-c1ccc(-c2ccc([N+](=O)[O-])cc2)o1,.,9.5µM*,-3%,-1%,.,0%
O=C(CNc1ccccc1C(=O)O)c1ccccc1,.,19µM*,3%,?,.,10%
COc1ccc(-c2cc(-c3ccccc3)nc3c2COc2ccccc2-3)cc1,5%,-3%,.,.,.,.
CNC(=S)Nc1cccc(S(=O)(=O)NC2=NCCC2)c1,-9%,1%,-1%,-1%,0%,2%
Cc1cccc(NC(=O)c2cccc(C(=O)Nc3cccc(C)c3)c2)c1,.,-8%,2%,-3%[1.84 µM],.,3%
O=[N+]([O-])c1ccc(-c2cn(-c3ccccc3F)c(=S)[nH]2)cc1,14%,1%,?,1.4µM*,0%,10%
COCC(=O)Nc1cc(C(=O)NCCc2ccccc2)ccc1Cl,0.63µM*,?,1.8µM*,2µM*,1%,?
COc1ccc(S(=O)(=O)N/N=C\c2ccc3c(c2)OCO3)c(OC)c1,.,-9%,-12%,-13%,.,1%
CN(C)c1ccc(/C=C(\C#N)C(=O)OCC(=O)N(C)C2CCS(=O)(=O)C2)cc1 (configuration not stated),.,24µM*,-1%,-1%,.,?
Cc1occc1C(=O)Nc1ccc(S(N)(=O)=O)cc1,8%,?,0%,7%,-16%,2%
COc1cc(C(=O)Nc2cc(C)c(O)c(-c3nc4ccccc4s3)c2)cc(OC)c1OC,14%,-11%,.,.,.,.
CCOC(=O)c1csc(-c2sccc2Br)n1,.,1.9µM*,2.5µM*,3.2µM*,.,5.2µM*
SMILES,SMN2 splice enh,FLuc counter,NPC1 promoter act,Rab9 prom act,KinaseGlo FLuc,ELG1 genotoxic
Cc1cc(C)nc(NC2=NCCN2C(=S)Nc2c(C)cccc2C)n1,-1%,-1%,-3%,-2%,-4%,0%
O=C(N/N=C/c1ccc(O)cc1)c1cccc(N/N=C/c2ccc(O)cc2)c1,.,2.1µM*,0.56µM*,0.89µM*,.,?
Fc1ccc(COc2ccc(-c3nnco3)cc2)c(Cl)c1,.,?,25%,?,.,25%
CCN(CC)CCN(C(=O)c1ccc(C(=O)c2ccccc2)cc1)c1nc2cc3c(cc2s1)OCO3,.,-3%,-2%,5%,.,-11%
CC1CCN(c2oc(-c3ccc(F)cc3)nc2C#N)CC1,.,?,23%,-2%[1.84 µM],.,4%
O=C(Nc1ccc(F)cc1)Nc1ccc2c(c1)OCO2,.,3%,8%,-5%,.,1%
Cc1ccc(-c2cc(NC(=O)c3cccc(C)c3)on2)cc1,?,-14%,.,.,.,.
Cc1nn(-c2ccccc2)c(C)c1C(=O)Oc1ccccc1,.,17µM*,28%,?,.,15%
COc1ccccc1-c1nn2c(-c3ccco3)nnc2s1,24%,5.4µM*,?,?,2%,18µM*
c1ccc2c(c1)Cn1c-2nc2ccccc21,10µM*,6µM*,1.4µM*,1.1µM*,11µM*,?
COc1ccc(-c2cc(C(=O)N/N=C(\C)c3cccnc3)c3ccccc3n2)cc1,.,0.67µM*,?,?,.,?
CCOc1ccc(/C=C2/SC(=S)N(CCC(=O)Nc3ccc(C(=O)O)cc3)C2=O)cc1,.,1.2µM*,1%,0%,.,?
COc1ccc(-n2nc([N+](=O)[O-])c(=NCc3ccco3)n2O)cc1,.,?,3.5µM*,1.4µM*,.,?
CCn1c(=O)c2sccc2n2c(CCC(=O)N3CCN(c4ccccc4OC)CC3)nnc12,-4%,-4%,.,.,.,.
O=C(OCC(=O)N1CCCC1)c1cc(Cl)ccc1Cl,.,-4%,3%,2%,.,11%
C=CCNc1nc2c3ccccc3n(C(C)=O)c2s1,-3%,24µM*,21%,23%,-3%,?
CCCNc1nc(C)cc(-c2cc(-c3ccc(Cl)cc3)on2)n1,.,-15%,-3%,-2%,.,11%
S=C1N[C@H](c2ccccc2)N[C@H](c2ccccc2)S1,-12%[9.22 µM],.,.,.,-3%[7.66 µM],.
O=C(Nc1cccc(S(=O)(=O)N2CCCC2)c1)c1ccc2c(=O)n3c(nc2c1)CCCCC3,-57%,12µM*,-6%,-22%,-4%,-10%
Cc1ccc(C(=O)Oc2ccc(/C=C3\C(=N)N4N=C(N5CCOCC5)SC4=NC3=O)cc2)cc1,.,?,?,?,.,23µM*
O=C(O)c1ccc(/C=N/NC(=O)c2cc3c(ccc4ccccc43)o2)cc1,.,6µM*,-2%,11%,.,0%
O=C(N/N=C/c1cccc([N+](=O)[O-])c1)c1cc2c(ccc3ccccc32)o1,-5%,-4%,?,-5%,-2%,14%
COc1ccc(C(=O)Nc2nnc(SCC(=O)NCC3CCCO3)s2)cc1OC (configuration not stated),.,12µM*,21%,15%,.,24%
O=C(N=C1c2ccccc2CN1c1ccc(F)c(Cl)c1)c1cccnc1Cl,11µM*,15µM*,?,?,-13%,?
